Experiments:
[1] = tested on: Vero E6 infected with SARS-CoV-2; test: morphology score (similarity to uninfected cells); higher = more like uninfected cells; conditions: 24 h
[2] = tested on: Vero E6 infected with SARS-CoV-2; test: SARS-CoV-2 infection rate relative to infected DMSO; higher = more infection, active = 60 or less; conditions: 24 h

| Structure (SMILES) | morphology score [1] | SARS-CoV-2 infection rate [2] |
| --- | --- | --- |
| Cc1oc2ccccc2c1CNC(=O)NCc1cccs1 (10 µM) | 0.0505 | 100% (inactive) |
| Nc1nccc(/C=C/c2ccccc2)n1 (10 µM) | 0.324 | 93% (inactive) |
| c1ccc2nc(C3=NCCN3)cnc2c1 (10 µM) | 0.177 | 93% (inactive) |
| CCCCCCCCCCCCCCCCOP(=O)([O-])OCC[N+](C)(C)C [miltefosine] (0.833333 µM) | 0.182 | 94.5% (inactive) |
| CCCN(CCC)C(=O)C(CCC(=O)O)NC(=O)c1ccccc1 (centres undefined) [proglumide] (10 µM) | 0.0817 | 107% (inactive) |
| Cc1c(OCC(F)(F)F)ccnc1C[S+]([O-])c1nc2ccccc2[nH]1 (centres undefined) [lansoprazole] (10 µM) | 0.115 | 99% (inactive) |
| NC(=O)c1cccc2cn(-c3ccc([C@@H]4CCCNC4)cc3)nc12 [niraparib] (0.833333 µM) | 0.0643 | 102% (inactive) |
| C[C@H](N)[C@H](O)c1ccc(O)c(O)c1 [levonordefrin] (10 µM) | 0.0723 | 94.5% (inactive) |
| COc1ccc2[nH]c([S+]([O-])Cc3ncc(C)c(OC)c3C)nc2n1 (centres undefined) [tenatoprazole] (10 µM) | 0.162 | 105% (inactive) |
| c1cc(OCCN2CCCCC2)cc(-c2n[nH]c3ccc(-c4nnc[nH]4)cc23)c1 (10 µM) | 0.363 | 94.5% (inactive) |
| S=P(N1CC1)(N1CC1)N1CC1 [thiotepa] (10 µM) | 0.127 | 96% (inactive) |
| CCN(CC)CCNC(=O)c1cc(Br)c(N)cc1OC [bromopride] (10 µM) | -0.115 | 116% (inactive) |

— the supplement of paper PMC13380429
